From PubChem BioAssay come the findings set out here.

By inhibition is commonly meant the percentage by which the read-out fell short of the control.

The source made the active and inactive calls. The rule behind the calls is not given here.

In this assay the target is Pantothenate synthetase (Mycobacterium tuberculosis (strain ATCC 25618 / H37Rv)) (UniProt P9WIL5). Briefly: Recombinant Mtb pantothenate synthetase (PanC) inhibitors, coupled enzyme, confirmatory (AID 375).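 Note: 0% = full reaction with vehicle and 100% = no enzyme background.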 The following applies: coupled enzyme assay; at 10 µM, stronger effect = higher value.
Chain of Pantothenate synthetase (Mycobacterium tuberculosis (strain ATCC 25618 / H37Rv)) (P9WIL5 whole entry, looked up): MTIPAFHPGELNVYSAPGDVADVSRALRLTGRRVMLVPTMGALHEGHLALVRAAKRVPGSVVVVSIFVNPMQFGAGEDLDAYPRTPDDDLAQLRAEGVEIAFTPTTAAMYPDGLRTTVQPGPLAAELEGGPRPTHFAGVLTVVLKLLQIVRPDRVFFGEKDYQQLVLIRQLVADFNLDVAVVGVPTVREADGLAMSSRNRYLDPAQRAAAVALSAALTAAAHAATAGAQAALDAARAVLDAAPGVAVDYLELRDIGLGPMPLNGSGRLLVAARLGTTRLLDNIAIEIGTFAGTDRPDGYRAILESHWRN
`Cc1cc2ncc(-c3ccc(Cl)cc3)c(N)n2n1`: the inhibition was 0% (inactive).
As for `Cc1ccc(S(=O)(=O)N2CCN(S(C)(=O)=O)C2c2ccccc2)cc1` (stereo not given), the figure is 0% (inactive).
As for `CN(Cc1ccccc1)Cc1nc2c(c(=O)n(C)c(=O)n2C)n1Cc1ccc(Cl)cc1`, the figure is 0% (inactive); as for `NS(=O)(=O)c1cc2c(cc1C(F)(F)F)NC(Cc1ccccc1)NS2(=O)=O` (stereo not given), 0% (inactive); as for `Cc1cc(C(=O)Nc2cccc(O)c2)c(C)o1`, 20% (inactive).
On to `COCCOC(=O)c1cc(C(=O)c2cc(F)ccc2O)coc1=N`, for which the inhibition is 2% (inactive).
As for `CCOC(=O)N1CCN(C(=O)Cn2ncn3nc(-c4cccs4)cc3c2=O)CC1`, the figure is 0% (inactive); as for `CCCCCCC(=O)c1c(C)[nH]c(C(=O)OCC)c1C`, 1% (inactive).
As for `COc1ccccc1NC(=O)C1=C(C)Nc2nnnn2C1c1ccccc1OC` (stereo not given), the figure is 2% (inactive); as for `COC(=O)C(O)(CC(=O)c1ccc(OC)cc1)C(F)(F)F` (stereo not given), 0% (inactive).
As for `COc1ccc(OC)c(CNC(=O)COc2cc(=O)n(C)c3ccccc23)c1`, the inhibition is 0% (inactive).
Consider `Cc1ccc(CN2C(=O)CCC2C(=O)NCCCN2CCC(C)CC2)cc1` (stereo not given), for which the inhibition was 8% (inactive).
As for `CCn1nnc(NC(=O)c2ccc(-c3ccc(Cl)cc3)o2)n1`, the figure is 2% (inactive); as for `CN(CC(=O)N1CCN(c2ccc(F)cc2)CC1)S(=O)(=O)c1ccc(F)cc1`, 0% (inactive); as for `Cc1ccc(N2CC(C)Cn3c2nc2c3c(=O)n(CC(=O)OCc3ccccc3)c(=O)n2C)cc1C` (stereo not given), 0% (inactive).
As to `CCOC(=O)N1CCN(CC(=O)Nc2cc(C)nn2-c2nc3ccccc3s2)CC1`, the inhibition was 0% (inactive).
Regarding `Cc1cnc(C(=O)Nc2ccc(-n3cnnn3)cc2)cn1`, the inhibition was 14% (inactive).
As for `CN1CCN(C(=O)C2CCN(S(=O)(=O)c3ccc4c(c3)oc(=O)n4C)CC2)CC1`, the figure is 0% (inactive); as for `CN(C)C(=O)Cn1c(SCC(=O)NC2CCCCC2)nc2ccccc21`, 0% (inactive).
For the molecule `O=C(COc1ccccc1Cl)NCc1ccco1`, the inhibition was 3% (inactive).
As for `CC(C)C[C@H](NC(=O)Nc1cccc(C(F)(F)F)c1)C(=O)O`, the figure is 0% (inactive).
`COC(=O)C(C#N)C(=C1C(=O)CC(C)(C)CC1=O)c1ccc(O)cc1` (stereo not given): the inhibition was 0% (inactive).
As for `O=C(NC1CCCC1)C(NS(=O)(=O)c1cccc2nsnc12)c1ccccc1` (stereo not given), the figure is 7% (inactive); as for `Cc1nc2ccccn2c(=O)c1CCN1CCC(C(=O)c2ccc(F)cc2)CC1`, 0% (inactive).
As for `Cc1nc2ccccc2c(=O)n1NC(=O)c1c(O)c2c(n(CC(C)C)c1=O)CCCC2`, the figure is 0% (inactive).
On to `CC(C)CN(CC(C)C)C(=O)C12CCC(C)(C(=O)C1)C2(C)C` (stereo not given), for which the inhibition is 3% (inactive).
As for `CCN(CC)c1nc(N(CC)CC)[nH]c(=O)n1`, the figure is 0% (inactive); as for `O=C(NCC(=O)N(Cc1cccs1)C(C(=O)NC1CCCC1)c1ccncc1)c1ccco1` (stereo not given), 4% (inactive).
As for `Cc1cc(C(=O)CSc2nnc(-c3ccco3)o2)c(C)n1CC1COc2ccccc2O1` (stereo not given), the figure is 0% (inactive).
Consider `CS(=O)(=O)c1ccc2nc(NC(=O)c3cccs3)sc2c1`, for which the inhibition was 0% (inactive).
As for `O=c1[nH]c2cc3c(cc2cc1C(c1nnnn1Cc1ccccc1)N1CCCc2ccccc21)OCO3` (stereo not given), the figure is 1% (inactive); as for `O=C(CN1C(=O)CC(c2ccco2)Sc2ccccc21)Nc1ccc2c(c1)OCCO2` (stereo not given), 3% (inactive); as for `Cc1ccc(NC(=O)CSc2nnc(-c3cnccn3)n2Cc2ccco2)cc1C`, 0% (inactive).
As for `COc1ccc(OC)c(N(CC(=O)Nc2cccnc2)S(=O)(=O)c2ccc(OC)c(OC)c2)c1`, the figure is 0% (inactive); as for `O=C(CS(=O)(=O)c1cn(Cc2ccc(Cl)cc2)c2ccccc12)N1CCCC1`, 6% (inactive); as for `Cn1cnc2c1c(=O)n(Cc1cccc(Br)c1)c(=O)n2C`, 1% (inactive).
Take `CC1=C(C)C(=O)NC(Nc2nc(C)c3cc(C)cc(C)c3n2)N1` (stereo not given): the inhibition is 0% (inactive).
As for `COc1cc(NC(=O)NC(C)(C(F)(F)F)C(F)(F)F)cc(OC)c1OC`, the figure is 0% (inactive).
In the case of `O=C(Nc1nnc(C2CCCC2)s1)C1CCN(S(=O)(=O)c2ccc(Cl)cc2)CC1`, the inhibition was 0% (inactive).
`CNCCC=C1c2ccccc2CCc2ccccc21`: the inhibition is 0% (inactive).
